Screens from PubChem.
RORg inh: qHTS for inhibitors of ROR gamma transcriptional activity; AID 2551, 2010; Potency, µM (top dose mostly 53.6 µM), usual class: inhibitors; hit rate 5.4% among 310,000; Drosophila S2 Gal4-RORgamma UAS-luciferase reporter, 20 h; further: nearly all actives have a fitted effect of over 60% in size
Target sequence (P51450 whole entry, looked up, the tested form may be a part): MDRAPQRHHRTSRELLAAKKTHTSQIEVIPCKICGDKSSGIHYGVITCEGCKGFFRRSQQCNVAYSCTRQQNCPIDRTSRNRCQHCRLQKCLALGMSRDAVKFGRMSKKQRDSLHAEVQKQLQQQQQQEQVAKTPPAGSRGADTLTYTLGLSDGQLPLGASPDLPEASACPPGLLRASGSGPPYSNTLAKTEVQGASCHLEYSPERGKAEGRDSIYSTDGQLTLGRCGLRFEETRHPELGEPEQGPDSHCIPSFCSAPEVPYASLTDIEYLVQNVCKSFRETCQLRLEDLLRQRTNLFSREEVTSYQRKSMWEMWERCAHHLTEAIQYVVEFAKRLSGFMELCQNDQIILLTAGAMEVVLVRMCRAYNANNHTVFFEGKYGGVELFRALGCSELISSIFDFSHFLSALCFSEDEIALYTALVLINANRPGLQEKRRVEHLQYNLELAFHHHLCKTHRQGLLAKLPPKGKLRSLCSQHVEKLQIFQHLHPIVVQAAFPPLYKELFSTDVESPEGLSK
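In this cell-based reporter format, copper sulfate (700 uM final) drives Gal4–ROR gamma fusion expression from a metallothionein promoter in Drosophila Schneider cells; compounds preincubated 1 hr, reporter read after 20 hr at ambient temperature.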
Gal4-VP16 FLuc: VP16 counterscreen qHTS for inhibitors of ROR gamma transcriptional activity. Drosophila S2 Gal4-VP16 UAS-luciferase, luminescence, 20 h. Potency, µM (doses to about 53.6 µM), hits mostly inhibitors. hit rate 3.5% among 310,000;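 further: Gal4-VP16 expression switched on by copper sulfate through the metallothionein promoter; nearly all actives have a fitted effect of over 50% in size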
GLP-1R agonist: qHTS of GLP-1 Receptor Agonists; Glucagon-like peptide 1 receptor (Homo sapiens), P43220; HEK293 GLP-1R CRE-luciferase, luminescence, 4-6 h; cells express a hypersensitive GLP-1R form; Potency, µM (titrated, usually from 45.6 µM), usual class: activators; hit rate 0.007% among 380,000
GLP1R inv ag: qHTS of GLP-1 Receptor Inverse Agonists (Inhibition Mode); Glucagon-like peptide 1 receptor (Homo sapiens), P43220; AID 624417, 2012; HEK293 GLP-1R CRE-luciferase, luminescence, 24 h; GLP-1R form is constitutively active; Potency, µM (top dose mostly 38.3 µM), hits mostly inhibitors; hit rate 1.6% among 410,000; further: nearly all actives have a fitted effect of over 55% in size
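HEK293 cells stably co-expressing constitutively active GLP-1R and a cAMP-responsive luciferase reporter were seeded in DMEM with 10% Nu serum, given compounds after 12 h, and incubated 24 h at 37 deg C. Luminescence was then read.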
HEK293 tox: qHTS of GLP-1 Receptor Inverse Agonists: Cytotox Screen; Potency, µM (series often up to 38.3 µM), usual class: inhibitors; hit rate 0.13% among 410,000; HEK293 cAMP-luciferase reporter cells, luminescence, 24 h;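 further: loss of luciferase light is scored as toxicity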
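Compound-treated cells are incubated 24 hr at 37 deg C under 5% CO2 after a 12 hour attachment period, then luciferase detection reagent is added and luminescence is measured following 12 min at room temperature; lowered signal indicates toxicity.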
A number is an active result; 0 = inactive; ? = inconclusive; - = no result shown; [ ] = dose if it differs, or a comment. Most compounds without a hit are left out; they make up all but 5.9% or so of the library. The call rests on the fitted dose curve; in most records, active means well fitted curve in the direction sought with a large enough effect; inconclusive means small, poorly fitted or top-dose-only effect, or another doubt; inactive means no such curve, though single readings can be large; an effect the other way counts as inactive or inconclusive.

SMILES	RORg inh	Gal4-VP16 FLuc	GLP-1R agonist	GLP1R inv ag	HEK293 tox
O=C(Nc1ncccc1O)c1ccc2c(c1)OCCO2	-	-	0	0	0
CCOc1ccc(S(=O)(=O)n2nc(C)c(S(=O)(=O)N3CCCCCC3)c2C)cc1	-	-	0	0	0
Nc1ccc(Br)cc1C(=O)O	2.82µM	1.41µM	?	0	0
CC(C)Cn1c(=O)c2sccc2n2c(CCCC(=O)NCc3ccccc3Cl)nnc12	-	-	-	0	0
O=C(/C=C/c1ccccc1Cl)Nc1cccc(O)c1	0.32µM	2.5µM	0	?	0
Cc1ccc2nc(NC3=NCN(Cc4ccccc4)CN3)nc(C)c2c1	0	0	-	-	-
COCCCNC(=O)c1ccccc1Oc1ccccc1	0	0	0	0	0
COC(=O)NC(CC(C)=O)c1ccc2c(c1)OCO2 (centres undefined)	0[10 µM]	0[10 µM]	-	-	-
c1ccc2nc(SCc3cn4ccccc4n3)cnc2c1	?	?	0	0	0
COc1ccc2cc(S(=O)(=O)c3ccccc3F)c(=O)oc2c1	-	-	-	0	0
COc1ccc(/C=N/NC(=S)Nc2ccccc2)cc1COc1cccc(C)c1C	0.35µM	0.71µM	0	0	0
CCOc1ccc(-c2nc(SCC(=O)Nc3cc(F)ccc3F)n3[nH]c(=O)cc3n2)cc1	-	-	-	0	0
COC(=O)c1cc(C)sc1NC(=O)CN1CCN(C(=O)C2CCCO2)CC1 (centres undefined)	10µM	?	0	0	0
CNC(=O)N(O)C1N(/N=C/c2ccc(SC)cc2)C(=S)SC1(C)C (centres undefined)	0	0	0	?	0
Cc1cccc(NC(=O)NNC(=O)c2c(Cl)c(C)nn2C)c1	?	0	0	0	0
CC(OC(=O)CCCc1nc2ccccc2s1)C(=O)NC(N)=O (centres undefined)	0	?	0	0	0
COCCNC(=O)CSc1nc(-c2ccc(C)cc2)nc2c1c(=O)n(C)c(=O)n2C	-	-	-	0	0
COc1ccc(CNC(=O)c2ccc(-c3ccccc3)cc2)cc1	0	0	0	0	0
C[C@H]([C@H](C)N1CC(=O)NC(=O)C1)N1CC(=O)NC(=O)C1	0	0	-	-	-
CC(C)[C@@H](NC(=O)OC(C)(C)C)c1cc(C(=O)c2c(-c3ccccc3)[nH]c3ccccc23)c(N)s1	-	-	-	7.1µM	0
CN(C)/C=C/C(=O)c1cccc(Cl)c1	0	10µM	0	0	0
CCC(=O)N1CCc2cc(CNS(=O)(=O)c3ccc(NC(=O)CC(C)C)cc3)ccc21	-	-	-	?	0
Cc1ccc(NS(=O)(=O)c2ccc(NC(=O)C3CC3)cc2)c(C)c1	0	25.1µM	0	?	0
O=C1OC(C(=O)Nc2cc(C(F)(F)F)ccc2Cl)Cc2ccccc21 (centres undefined)	-	-	-	0	0
CCN(CC)CCCCN1c2ccccc2Sc2ccccc21	0	0	0	5µM	?
SMILES	RORg inh	Gal4-VP16 FLuc	GLP-1R agonist	GLP1R inv ag	HEK293 tox
COc1cc(NC(=S)NC(=O)c2ccccc2C)ccc1NC(=O)c1cccs1	2.51µM	8.91µM	0	0	0
C=C(C)CNC(=S)NN=C1c2ccccc2-c2ccccc21	3.16µM	?	11.2µM	?	?
CC1CCN(C(=S)c2cn(Cc3ccccc3F)c3ccccc23)CC1	0.89µM	4.5µM	0	10µM	0
O=C(Cn1c(=O)n(-c2ccc(F)c(Cl)c2)c(=O)c2sc3ccccc3c21)NC1CCCCC1	-	-	0	0	0
Cc1ccccc1NC(=S)NNC(=O)c1cccnc1	6.31µM	15.8µM	0	0	0
CN(C)CCCN(C(=O)CCOc1ccccc1)c1nc2c(F)cccc2s1	8.9µM	0	0	?	?
C=CCc1ccccc1OCC(=O)N/N=C/c1ccc(OC(C)=O)cc1OC(C)=O	7.1µM	?	0	?	0
CC(=O)NC[C@@H]1CN(c2ccc(N3CCOCC3)c(F)c2)C(=O)O1	0[10 µM]	0	0	-	-
Cc1ccc(NC(=O)Nc2ccc3c(c2)nc(C)n3C)cc1C	0	0	-	-	-
Cc1cc(Nc2ccccc2)n(-c2nc3ccccc3[nH]2)n1	1.6µM	3.5µM	0	?	?
COc1ccc(/C=N/NC(=O)c2nc(-c3ccccc3)n(-c3ccccc3)n2)c(O)c1	2.24µM	6.31µM	0	?	0
C/C(=N\Nc1cc(-c2ccccc2)nc(-c2ccccc2)n1)c1ccc(O)c(C)c1	8.9µM	13µM	0	?	?
Cc1cccc(-n2c(-c3ccc(Br)o3)n[nH]c2=S)c1	-	-	0	0	0
Cc1cc([N+](=O)[O-])ccc1NC(=S)NC(=O)Cc1ccccc1	22µM	?	0	?	0
O=C(CNC(=O)c1nc[nH]c1C(=O)NCc1ccccc1)OCc1ccccc1	11µM	?	0	0	0
O=C(N/N=C\c1ccc(Br)o1)C1COc2ccccc2O1 (centres undefined)	0	0	0	0	0
COc1cc(OC)c(NC(=O)c2c(N3CCCC3=O)c3cc(C)ccc3n2C)cc1Cl	-	-	-	0	0
COc1ccc(CNc2nc(NCc3ccc(OC)cc3)c3ncn(C4CCCCC4)c3n2)cc1	?	0	-	-	-
CCCC/C=C/[C@H](c1ccccc1)[C@H](CO)Cc1cnc2ccccc2c1	0	0	-	-	-
COc1cccc(OCC(=O)NNC(=S)Nc2ccc(Cl)cc2Cl)c1	15.8µM	0	0	0	0
CCOC(=O)Cc1csc(NC(=O)CSc2nnc(-c3ccc(C)cc3)o2)n1	11µM	?	0	0	0
O=C(N/N=C\c1ccc(F)cc1)c1ccc(F)cc1	0	0	0	0	0
CCN(Cc1ccncc1)S(=O)(=O)c1ccc(C(C)=O)cc1	0	7.94µM	0	0	0
Cc1cc(/C=C2\SC(=S)N(Cc3ccco3)C2=O)c(C)n1-c1ccccc1	0	0	0	2.2µM	0
